{
  "source": "PubChem BioAssay AID574",
  "about": "(The Scripps Research Institute Molecular Screening Center, 2007)",
  "note": "Out of some 65,000 compounds screened, about 450 (0.69%) were called active. This excerpt belongs to a sample that is enriched for actives. Values without a mark were called inactive.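 The calls were made as follows: active = activation above a set limit, the screen-wide mean activation plus 3 SD (cut at about 8.5% in these data); inactive = the rest.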 Where a SMILES comes first, the peptide text is derived from it. The star is where a group is joined. Bz = O=C(c1ccccc1)*",
  "data": [
    {"target": "5-hydroxytryptamine receptor 1E (Homo sapiens) (UniProt P28566)", "sequence (P28566 whole entry, looked up)": "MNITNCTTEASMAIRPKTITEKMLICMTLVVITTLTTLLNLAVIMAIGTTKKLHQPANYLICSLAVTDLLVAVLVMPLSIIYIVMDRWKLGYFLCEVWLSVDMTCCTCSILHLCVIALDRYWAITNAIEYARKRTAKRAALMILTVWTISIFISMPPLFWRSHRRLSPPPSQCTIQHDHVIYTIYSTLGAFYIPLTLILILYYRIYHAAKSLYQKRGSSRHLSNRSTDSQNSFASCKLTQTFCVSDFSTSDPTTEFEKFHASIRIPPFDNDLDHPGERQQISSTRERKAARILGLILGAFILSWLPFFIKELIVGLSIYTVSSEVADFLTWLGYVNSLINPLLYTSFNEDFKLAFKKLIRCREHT", "test": "activation of human serotonin 5HT1E receptor – cell-based, HTS, primary screen (AID 574);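 also: 100% = positive control agonist at 1 µM giving full maximal response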", "details": "CHO 5-HT1E Ga15 NFAT-bla reporter, FRET; at 6 µM; hits give high values; 0% DMSO wells, 100% control agonist wells", "values": [
      {"smiles": "CCOc1ccc(-c2nnn(CC(=O)N3CCN(c4ccc(OC)cc4)CC3)n2)cc1OCC", "activation": "-1.1%"},
      {"smiles": "O=C(OCc1nnc(-c2ccccc2)o1)c1ccc2c(c1)C(=O)N(CCc1ccccc1)C2=O", "activation": "0.4%"},
      {"smiles": "O=C(COc1ccccc1)NCc1ccc2c(c1)OCO2", "activation": "-0.5%"},
      {"smiles": "Cn1c(C(=O)NCCCN2CCN(c3cccc(Cl)c3)CC2)cc2c(=O)n(C)c3ccccc3c21", "activation": "14.6% (active)"},
      {"smiles": "CCOc1ccc(NC(=O)N2CCN(CC)CC2)cc1", "activation": "-0.5%"},
      {"smiles": "Cc1ccc(NC2=NC(c3ccccc3)n3c(nc(C)cc3=O)N2)cc1", "note": "(stereo not drawn)", "activation": "0.3%"},
      {"smiles": "C=CCn1c(COc2ccccc2)nnc1SCC(=O)NCC(=O)OCC", "activation": "-0.3%"},
      {"smiles": "CCc1nnc(NC(=O)CSc2nc3c(c(=O)n2-c2ccccc2OC)SCC3)s1", "activation": "-0.6%"},
      {"smiles": "C=C(C)CSc1nc(N)c2c3c(sc2n1)CCC3", "activation": "0.3%"},
      {"smiles": "Cc1ccc(CCn2c3c(c4ccccc42)CN(C)CC3)cn1", "activation": "0.2%"},
      {"smiles": "O=C(Nc1ccccc1)Nc1ccccc1C(=O)NCc1ccco1", "activation": "-0.6%"},
      {"smiles": "CCS(=O)(=O)N1CCN(C(=O)c2cccs2)CC1", "activation": "0.5%"},
      {"smiles": "CCc1ccc(Nc2ncc3c(n2)CC(c2ccco2)CC3=O)cc1", "note": "(stereo not drawn)", "activation": "-0.5%"},
      {"smiles": "Cn1nc(-c2ccc(N3CCOCC3)c(NC(=O)c3ccccc3)c2)c2ccccc2c1=O", "activation": "-1%"},
      {"smiles": "C=CCn1c(N)c(S(=O)(=O)c2cccs2)c2nc3ccccc3nc21", "activation": "0.2%"},
      {"smiles": "COCCCNC(=O)COc1cc(C)c(Cl)c(C)c1", "activation": "-0.3%"},
      {"smiles": "Fc1ccccc1CCNc1nnnn1-c1ccccc1", "activation": "-0.5%"},
      {"smiles": "CN(C)CCCn1c(N)c(C#N)c2nc(C#N)c(C#N)nc21", "activation": "3.5%"},
      {"smiles": "COc1cccc(-c2nc3n(n2)C(c2ccccc2Cl)C(C(N)=O)=C(C)N3)c1", "note": "(stereo not drawn)", "activation": "-0.2%"},
      {"smiles": "Cc1ccc(-n2nc3c(c2NC(=O)c2ccc4c(c2)OCO4)CSC3)c(C)c1", "activation": "-0.1%"},
      {"smiles": "CCCOc1ccc(/C(O)=C2/C(=O)C(=O)N(CCN(C)C)C2c2ccc(OC)c(OC)c2)cc1", "note": "(stereo not drawn)", "activation": "-0.3%"},
      {"smiles": "CC1CN(c2cc(=O)n(Cc3ccc(F)cc3)c(=O)[nH]2)CC(C)O1", "note": "(stereo not drawn)", "activation": "0.8%"},
      {"smiles": "CCOC(=O)CSc1nc2sc3c(c2c(=O)[nH]1)CC(C)(C)OC3", "activation": "-0.1%"},
      {"smiles": "CCC(=O)Nc1ccccc1N1CCN(S(C)(=O)=O)CC1", "activation": "-0.7%"},
      {"smiles": "O=C(Cn1cc2c(n1)CCCCC2)NCCN1CCOCC1", "activation": "9.7% (active)"},
      {"smiles": "O=C(NC(Cc1ccccc1)C(=O)N1CCCC1C(=O)O)c1ccccc1", "note": "(stereo not drawn) (Bz-Phe-Pro-OH; configuration not given here)", "activation": "-0.4%"},
      {"smiles": "O=C(NC1(C(F)(F)F)N=C2SCCN2C1=O)c1ccco1", "note": "(stereo not drawn)", "activation": "-0.1%"},
      {"smiles": "O=S(=O)(c1ccc(OCC(O)CN2CCN(c3ccccc3Cl)CC2)cc1)N1CCOCC1", "note": "(stereo not drawn)", "activation": "1.6%"},
      {"smiles": "Cc1c(CN2CCC(C)CC2)c(=O)n(-c2ccccc2)n1C", "activation": "-0.1%"},
      {"smiles": "COc1ccc(N2C(=O)CCC(C(=O)Nc3ccccn3)C2c2ccc(OC)c(OC)c2)cc1", "note": "(stereo not drawn)", "activation": "2.5%"},
      {"smiles": "Cc1nc2ccc(NC(=O)N3CCC(c4ccccc4)C3)cc2nc1C", "note": "(stereo not drawn)", "activation": "-0.6%"},
      {"smiles": "N#Cc1nc(Cc2cccc3ccccc23)oc1NCc1ccc2c(c1)OCO2", "activation": "10.4% (active)"},
      {"smiles": "CC1CCCC(C)N1CCCNC(=O)c1cc2c(=O)n(C)c3ccccc3c2n1C", "note": "(stereo not drawn)", "activation": "0.8%"},
      {"smiles": "O=C(Nc1c(Cl)cccc1Cl)C1CCC1", "activation": "0.5%"},
      {"smiles": "Cc1cc(=O)oc(C)c1C(=O)NCc1ccc(F)cc1", "activation": "-0.2%"},
      {"smiles": "Cc1ccc(S(=O)(=O)N2C3C=CC(C3)C2C(=O)O)cc1", "note": "(stereo not drawn)", "activation": "-0.4%"},
      {"smiles": "Cc1nnc(SCc2ccc(C(=O)c3ccc(Cl)cc3)o2)n1-c1ccccc1", "activation": "0.9%"},
      {"smiles": "CCCN1C(=O)C(NC(C)=O)c2cc(OC)ccc21", "note": "(stereo not drawn)", "activation": "0.7%"},
      {"smiles": "COC(=O)COc1ccc(S(=O)(=O)N2CCOCC2)cc1", "activation": "-0.6%"},
      {"smiles": "COc1ccc(C(=O)n2nc(-c3ccc(C)cc3)nc2N)cc1OC", "activation": "0%"},
      {"smiles": "CCCCC(CCC(=O)Nc1ccc(C(=O)OCC)cc1)C(=O)O", "note": "(stereo not drawn)", "activation": "-0.3%"},
      {"smiles": "CCC(C)Sc1nc2c(c(=O)[nH]c(=O)n2C)n1CC(O)COc1cccc2ccccc12", "note": "(stereo not drawn)", "activation": "1.1%"},
      {"smiles": "Cc1nn(-c2cc(Cl)ccc2N)c(=O)c2ccccc12", "activation": "-0.1%"},
      {"smiles": "Cc1cc(=O)n2nc(N3CCCC(C(=O)N4CCN(C)CC4)C3)sc2n1", "note": "(stereo not drawn)", "activation": "0%"},
      {"smiles": "CCCC1C(c2ccccc2)C(C#N)(C#N)C2(C#N)CC1(N)NC2=O", "note": "(stereo not drawn)", "activation": "0.5%"},
      {"smiles": "Cn1nnnc1SCc1cc(=O)[nH]c2ccccc12", "activation": "-0.5%"},
      {"smiles": "CC(C)OCCCNC(=O)CNC(=O)c1cccs1", "activation": "1.3%"},
      {"smiles": "COCCNC(=O)Cn1cc2c(n1)CCCCC2", "activation": "-0.1%"},
      {"smiles": "CN1CCN(Cc2c(O)ccc3c2oc(=O)c2ccccc23)CC1", "activation": "-1.2%"},
      {"smiles": "CCSc1nc(=S)n(CC)c(C)c1C(C)=O", "activation": "-0.3%"},
      {"smiles": "COc1cccc2cc(C(=O)N(C)C)c(=O)oc12", "activation": "0.2%"},
      {"smiles": "CN(C)CCNC(CC(=O)Nc1ccc(Cl)c(Cl)c1)C(=O)O", "note": "(stereo not drawn)", "activation": "0.3%"},
      {"smiles": "CCn1c(Cc2ccccc2)nnc1SCc1nc2ccccc2c(=O)[nH]1", "activation": "-0.1%"},
      {"smiles": "Cc1cc(=O)[nH]c(SCC(N)=O)c1C#N", "activation": "0.8%"},
      {"smiles": "CN(C(=O)C1CCOC1)c1nnc(-c2cccnc2)s1", "note": "(stereo not drawn)", "activation": "-1.1%"},
      {"smiles": "COCCCNC(=O)C1CC(=O)N(c2ccc(C)cc2)C1", "note": "(stereo not drawn)", "activation": "-1.2%"},
      {"smiles": "COc1ccc(CC(=O)n2nc(-c3cccnc3)nc2N)cc1", "activation": "0.2%"},
      {"smiles": "CC(=O)c1c(N)n(C)c(=O)n(C)c1=O", "activation": "22.1% (active)"},
      {"smiles": "O=c1nc(N2CCOCC2)nc2n1CCO2", "activation": "0.6%"},
      {"smiles": "COc1ccc(C(=O)Nc2cccnc2)cc1C(=O)Nc1cccnc1", "activation": "0.1%"},
      {"smiles": "CC1CN(C2CCCCC2)c2nc3c(c(=O)n(C)c(=O)n3C)n2C1", "note": "(stereo not drawn)", "activation": "-0.2%"},
      {"smiles": "COC(=O)C(C)C1Sc2ccccc2NC1=O", "note": "(stereo not drawn)", "activation": "0.6%"},
      {"smiles": "O=C(CCCn1c(=O)[nH]c2cc(Cl)ccc2c1=O)NCCN1CCN(c2ccccc2)CC1", "activation": "1%"}
    ]}
  ]
}
